Reference: PubChem BioAssay (NCI)
Compounds without any hit were thinned out: in the full panel of roughly 83,000, 20% have a hit.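 Results are percent growth after 48 hours of single-concentration exposure. 100 means growth as in untreated cells, lower positive values show inhibition; negative values down to -100 show cell death.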 Unmarked numbers belong to inactive results. Activity calls are given as the source filed them.

These compounds were tested on A549/ATCC NSCLC (assay: NCI-60 one-dose screen, 48 h (100 = growth as untreated, 0 = no growth, -100 = all killed)). Settings: 10 µM unless noted.
Procedure: Growth inhibition of the A549/ATCC human Non-Small Cell Lung tumor cell line is measured as a screen for anti-cancer activity. Cells are grown in 96 well plates and exposed to the test compound for 48 hours. Compounds are tested at a single concentration, which is 10^-5 M for most compounds. The reported endpoint is percent growth (GI% or GIPRCNT), where numbers from 0 - 100% represent growth inhibition, and numbers from -100% - 0 represent cell death. For example, a value of 40 represents 60% growth inhibition. A value of 0 means no net growth occurred over the course of the experiment. A value of -40 indicates 40% of cells at the beginning of the experiment died by the end of the experiment. A value of -100 means all cells are dead at the end of the experiment.
NCI-60 Human Tumor Cell Lines Screen was performed using the standard one-dose NCI protocol, which is described in more detail at https://dtp.cancer.gov/discovery_development/nci-60/default.htm.
Compounds with GIPRCNT values below 10 were considered active. Activity score was based on GIPRCNT using the following formula: […]
Score is 0 for GIPRCNT values of 100 or above, 50 for GIPRCNT values of 0, and 100 for GIPRCNT values of -100.

Structure (SMILES) | growth
Cc1cc(C)c(O)c(C(=O)CC(Br)C(=O)O)c1 (stereo not given) | 99.3%
COc1cc(-c2nc3sc(C)cn3c2/C=C2\C(=O)Nc3ccccc32)c(Br)c(OC)c1OC | 50.3%
CN(C)c1ccc(/C=N/n2c(-c3cc(F)c(Cl)cc3Cl)nn(CN3CCOCC3)c2=S)cc1 | 101%
CCOc1ccccc1C(=O)N1CCN(c2cc(Cl)cc(Cl)c2)CC1 | 19.3%
CSc1nc(N)nc2c1ncn2C | 84.5%
Fc1ccc(Nc2ncnc3ccc(-c4cn[nH]c4)cc23)cc1Cl | 49.5%
CCCCCn1ncc(-c2c(O)c(O)cc3c(O)c(-c4c(C)cc5c(-c6cnn(CCCCC)n6)c(O)c(O)cc5c4O)c(C)cc23)n1 | 6.6% (active)
O=C(Nc1ccc(-n2cc(-c3ccncc3)c(-c3ccc(O)c(Cl)c3)n2)cc1)c1ccc(Cl)c(C(F)(F)F)c1 | 28.4%
CCC1S/C(=N\N=C(/C)c2cc3ccccc3o2)N(c2ccccc2)C1=O (stereo not given) | 113%
Cc1cn(-c2cc(C(=O)Nc3cccc(-n4ccc5c(NC(=O)c6ccccc6)nccc54)c3)cc(C(F)(F)F)c2)cn1 | -19% (active)
C=C(C)[C@@H]1C/C=C(\COC(=O)[C@H](OC(C)=O)C(NC(=O)c2ccccc2)c2ccccc2)CC[C@H]2O[C@]2(C)CC/C=C(\C)CC1 (stereo not given in full) | 73.1% [5 µM]
FC(F)(F)c1cccc([Si](F)(c2cccc(C(F)(F)F)c2)c2cccc(C(F)(F)F)c2)c1 | 78.1%
CCCC(=O)Oc1ccc(/C(=C(\C)c2ccc(Cl)cc2)c2ccc(OCCN(CC)CC)cc2)cc1 | -51% (active)
c1coc(CSc2ncnc3nc[nH]c23)c1 | 101%
O=C(Nc1ccc(-n2ccc3c(NC(=O)c4ccccc4)ncnc32)cc1)c1ccc(Cl)c(C(F)(F)F)c1 | -40.8% (active)
COC(=O)/C=C/C(=O)c1cc(C)cc(C)c1O | 98.6%
COc1ccc2c(c1)O/C(=C/c1ccc(OCC(=O)Nc3ccc(S(N)(=O)=O)cc3)cc1)C2=O | 88.5%
CCn1c(C)nc([N+](=O)[O-])c1Sc1nc(N)nc2nc[nH]c12 | 53.9%
CCOC(=O)C(C)(CSSCC(C)(NC(=O)c1ccc2ccccc2c1)C(=O)OCC)NC(=O)c1ccc2ccccc2c1 (stereo not given) | 26.4%
CN(C)CCNc1nc2ccccc2c2c(=O)c3ccccc3sc12 | 13.2%

Structure (SMILES) | growth
Cc1c(C(C)(C)C)cc(C(C)(C)C)c2c1CN(C)CO2 | 111%
Clc1ccc2c(c1)nnn1c3ncccc3c(Br)c21 | 89.6%
CCN(CC)CCNc1ccc([N+](=O)[O-])c2sc3cc(Cl)ccc3c(=O)c12 | 52.9%
COc1ccc(/C=C2/C(=O)Nc3cc(Cl)c(-c4csc(N)n4)cc32)cc1 | 48.5%
Cc1nssc1=S | 111%
N#CC(C#N)=C(C#N)c1c[nH]c2ccccc12 | 80.4%
Cc1c(F)cccc1NC(=O)c1sc2nc3c(cc2c1N)CCCCC3 | 73.9%
O=C(O)c1cccc(S(=O)(=O)c2ccccc2)c1 | 102%
C=C1C(=O)O[C@H]2[C@H]1CC/C(CNC(=O)/C1=C/CC[C@@]3(C)O[C@H]3[C@H]3OC(=O)C(=C)[C@@H]3CC1)=C\CC[C@@]1(C)O[C@@H]21 | 91%
CCOc1ccc(NC(=O)Nc2cc(C(C)C)ccc2C)cc1 | 36.6%
CC(C)(C)C(=O)/C=c1/[nH]c(=O)/c(=C/c2ccccc2O)s1 | 44.2%
O=c1c2ccccc2sc2c(NCCN3CCOCC3)nc3ccccc3c12 | 43.1%
c1ccc([Se]CCCN2CCN(CCC[Se]c3ccccc3)CC2)cc1 | 108%
COc1ccc(-c2cc(-c3nnc(SC/C(=N\O)c4ccccc4)n3-c3ccccc3)c3ccccc3n2)cc1 | 96.8%
CCCCCCCCCCCC(=O)OCCNC(=O)C[n+]1ccccc1 | 104%
Cc1ccc2[nH]c3nc4cccnc4c(C)c3c2c1 | 74.5%
CCn1cc(C(=O)O)c(=O)c2cc(F)c(N3CCN(CC(=O)Nc4ccc(C(C)=O)cc4)CC3)cc21 | 94.6%
COc1cc(/C=C/C(=O)c2c(C)n([O-])c3cc(C)c(C)cc3[n+]2=O)cc(OC)c1OC | 65.9%
COc1cc(C(=O)NNC(=O)c2ccccc2C(=O)O)cc(OC)c1OC | 52.7%
Cc1cn([C@]2(CF)O[C@H](CO)C2C)c(=O)[nH]c1=O (stereo not given in full) | 109%
